A selection: hits, their analogues and other compounds. The true share with any hit is near 2.6%.
PHOSPHO1 block – blocks human PHOSPHO1 phosphatase activity; 1.1% of 290,000 active; Q8TCT1; inhibition, % at 13.3 µM; recombinant PHOSPHO1, absorbance phosphatase assay; AID 1565; in the data active = inhibition above about 60%
PABP1 MLLE inh – inhibitors of microRNA-mediated deadenylation, human PABP1 MLLE binding; GST-MLLE / FITC-PAM2 fluorescence polarization; AID 588489; 0.36% of 360,000 active; inhibition, % at 20 µM; P11940; in the data active = inhibition above about 35%, passing the limit was not always enough;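 also: plate controls were DMSO wells with GST-MLLE for no effect and wells lacking GST-MLLE protein for full effect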
A3A deaminase – inhibitors of human APOBEC3A DNA deaminase | P31941 | recombinant A3A, FAM/TAMRA ssDNA deamination fluorescence | inhibition, % at 20 µM | 0.41% of 330,000 active;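 active = at least 40% inhibition at 20 µM here, with at most 30% in a related deaminase screen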;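 also: plate controls were A3A with DMSO for no effect and wells lacking A3A enzyme for full effect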
Target sequence (P31941 whole entry, looked up): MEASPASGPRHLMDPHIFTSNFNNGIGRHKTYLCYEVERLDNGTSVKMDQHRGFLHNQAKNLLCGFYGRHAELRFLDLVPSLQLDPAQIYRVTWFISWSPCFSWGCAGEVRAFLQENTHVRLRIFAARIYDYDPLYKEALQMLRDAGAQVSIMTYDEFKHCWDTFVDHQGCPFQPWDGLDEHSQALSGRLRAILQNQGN
PABP polyA inh – blocks human PABP binding to poly(A) RNA; P11940; fluorescence polarization; calls only at 35 µM; 1% of 290,000 active; AID 2014;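 also: calls also rest on retests at 20 µM and on dose response follow-up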
APOBEC3G inh – inhibitors of human APOBEC3G DNA deaminase; Q9HC16; recombinant A3G, ssDNA deamination FAM/TAMRA fluorescence; inhibition, % at 20 µM; 0.28% of 330,000 active; AID 493012;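 active = inhibition of at least 40% at 20 µM, with no more than 30% in the related APOBEC3A deaminase screen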;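 also: plate controls were DMSO wells with A3G for no effect and wells lacking A3G enzyme for full effect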
eIF4H inh – inhibitors of RNA binding by human eIF4H. AID 2012. Q15056. eIF4H fluorescence polarization binding assay. 0.94% of 290,000 active. inhibition, % at 35 µM;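 also: calls also rest on retests at 20 µM and on dose response follow-up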
APOBEC3G confirm – APOBEC3G (human) deaminase inhibition, confirmed. shares compounds with APOBEC3G inh. recombinant A3G ssDNA deaminase, UDG/FAM-TAMRA fluorescence. inhibition, % at 20 µM. 72% of 890 active;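 active = inhibition reaching a set limit in any replicate at 20 µM, the limit being 80% of the first screen's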
UDG ctr A3G – counter-screen for APOBEC3G inhibitors: E. coli UDG; shares compounds with APOBEC3G inh; UDG counterscreen, FAM/TAMRA oligo fluorescence; inhibition, % at 20 µM; 710 tested, under 10 active; AID 504715;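 active = compounds giving 40% or more inhibition at 20 µM in any one of the three replicates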;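 also: plate controls were DMSO wells with UDG and oligo for no effect and DMSO wells lacking both for full effect; inhibitors lower the FAM signal released by uracil excision and alkaline cleavage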
* marks the source's active call; other numbers are inactive results; i = inactive; u = inconclusive; x = not tested or not shown; + = active, no number. Unless noted, no rule for the calls is given here.

SMILES	PHOSPHO1 block	PABP1 MLLE inh	A3A deaminase	PABP polyA inh	APOBEC3G inh	eIF4H inh	APOBEC3G confirm	UDG ctr A3G
Cc1ccc(-n2sc3ccccc3c2=O)cc1S(=O)(=O)N1CCCCC1	30	8	1	i	75*	-3	73*	x
O=C(/C=C/c1cc[n+](CC(=O)c2ccc3cccc4c3c2CC4)cc1)c1ccc2cccc3c2c1CC3	-98	-101	19	i	54*	-32	55*	x
CC(C)(C)Cc1c(-c2ccccc2)nc2ccc(Br)cn12	x	-2	x	x	x	x	x	x
COc1ccc(CCNC(=O)CSc2nc(C)nc3c2c(=O)n(C)c(=O)n3C)cc1OC	5	12	-4	i	-10	-6	x	x
C=CCn1c(-c2ccc([N+](=O)[O-])cc2)n[nH]c1=S	26	-39	-6	i	45*	6	78*	0
Cc1cnc(C(=O)OCC(=O)c2ccc(F)c(F)c2)cn1	x	7	-4	x	-11	x	x	x
CCn1c(-c2cc3c(C(F)(F)F)nn(C)c3s2)n[nH]c1=S	37	-4	-8	i	41*	-3	63*	-2
S=c1[nH]nc(COc2ccc(Cl)cc2)n1-c1ccccc1	8	-17	-6	i	3	-3	x	x
Cn1c(=O)c2c(ncn2CC(=O)O)n(C)c1=O	x	-3	x	x	x	x	x	x
CSS(=O)(=O)c1cccc2cccnc12	44	-54	1	i	78*	-3	77*	0
CN(C)c1ccc(/C=N/n2c(-c3cccnc3)n[nH]c2=S)cc1	12	-17	-3	i	45*	-9	83*	-2
O=C(Nc1cccc(S(=O)(=O)Nc2ccccc2F)c1)c1ccc2ccccc2n1	6	36	2	i	56*	-8	61*	-3
COc1ccc(C2NC(=S)N3C(c4ccc(OC)cc4)NC(=S)N23)cc1 (centres undefined)	98*	-12	-3	i	45*	-13	34*	-3
O=c1c2ccccc2cnn1Cc1n[nH]c(=S)n1-c1ccc(Cl)cc1	18	-21	-2	i	42*	-17	77*	-3
Cc1onc(-c2ccccc2)c1C(=O)Nc1nnc(COc2ccc(Cl)cc2)s1	37	22	-1	i	58*	-11	38*	-3
CCO/C=N/Nc1nc(C(F)(F)F)nc2c1cnn2Cc1ccccc1	28	-5	0	i	-5	-8	x	x
COc1ccc(Cl)cc1NC(=O)NC1CCCCC1	6	12	19	i	46*	4	27*	5
COc1cc(C(=O)Nc2cccc(-c3cn4cccnc4n3)c2)cc(OC)c1OC	8	-7	34	i	-5	-4	x	x
O=C1NCCN(C(=O)CCc2nnc(-c3ccsc3)o2)C1c1ccc(F)cc1 (centres undefined)	26	7	6	i	-1	-6	x	x
COc1ccc(CN2CCNC(=O)C2CC(=O)NCCCn2cccn2)c(OC)c1 (centres undefined)	44	-4	-4	i	-6	4	x	x
Clc1ccc(N/N=C/c2cccnc2)cc1	-18	6	-1	i	40*	7	0	1
CCOc1ccc(NC(=O)CN(C)CC(=O)Nc2cc(Cl)ccc2C#N)cc1OCC	-12	-11	3	i	91*	-12	4	x
O=C1CSc2ccc(C(=O)Nc3cccc(S(=O)(=O)Nc4ccc(Br)cc4)c3)cc2N1	12	11	-4	i	49*	-4	5	1
O=C1C2C3C=CC(CO)(O3)C2C(=O)N1c1ccccc1-c1ccccc1 (centres undefined)	-5	26	-3	i	60*	-2	69*	2
CC(Cc1c[nH]c2ccccc12)C(=O)O (centres undefined)	-9	-3	4	+	40*	108	45*	x
SMILES	PHOSPHO1 block	PABP1 MLLE inh	A3A deaminase	PABP polyA inh	APOBEC3G inh	eIF4H inh	APOBEC3G confirm	UDG ctr A3G
CC[n+]1c(/C=C2\C=C(C)CC(C)(C)C2)sc2ccccc21	100*	-52	20	i	50*	6	57*	x
COc1ccccc1NS(=O)(=O)c1cc(NC(=O)c2sccc2C)ccc1N1CCCC1	-83	17	-1	i	42*	-1	+	-3
COc1ccc(-n2cnnc2SCc2csc(-c3ccccc3)n2)cc1	3	5	-2	i	-4	-3	x	x
NC(=O)COC(=O)c1ccc2c(c1)S(=O)(=O)c1ccccc1C2=O	20	-2	1	i	-7	-13	x	x
Cn1c(SCC(=O)NC(C)(C)C)nnc1-c1cnccn1	6	-2	2	i	-4	-9	x	x
COc1ccccc1NS(=O)(=O)c1cc(NC(=O)C(C)C)ccc1N1CCCCC1	4	26	2	u	21	-5	x	x
COc1ccc(-n2nnc3c(=O)n(CC(=O)Nc4cc(C)on4)cnc32)cc1	-3	6	-4	i	-8	3	x	x
O=C(Nc1cc(S(=O)(=O)Nc2ccc(Cl)cc2)ccc1O)c1ccc(S(=O)(=O)N2CCCCCC2)cc1	21	28	0	i	53*	-7	44*	11
CC(C)(CS(=O)(=O)[O-])NC(=O)CC[N+](C)(C)CCO	11	1	9	+	88*	88*	94*	x
CCc1n[nH]c(=S)n1/N=C/c1ccc(-c2ccc(Br)cc2)o1	x	-117	-7	x	-6	x	x	x
COC(=O)[C@H](CCSC)NC(=O)c1cc2c(cn1)[nH]c1ccccc12	-130	-18	16	i	57*	-9	56*	-1
O=S(=O)(Nn1c(O)c(C=C2N=c3ccccc3=N2)sc1=S)c1ccccc1	15	-6	-4	i	-7	4	x	x
C(=N\NC1=Nc2cccc3cccc1c23)/c1ccccc1	0	-69	3	i	41*	u	-1	x
Cc1ccc(-c2cc(-c3ccco3)c3c(N)c(C(=O)NN)oc3n2)cc1	12	-43	2	u	7	u	x	x
CCOc1ccc(NC(=O)CSc2nnc(C34CC5CC(CC(C5)C3)C4)n2C)cc1	20	-2	2	i	0	-6	x	x
Cc1ccc(C)n1-c1nc(=S)[nH][nH]1	102*	45*	1	i	59*	22	74*	-2
S=C(Nc1ccc(Br)cc1Cl)NN1CCOCC1	43	17	1	i	61*	-4	3	x
COCCCNC(=S)N(CCCO)Cc1cc2cc3c(cc2[nH]c1=O)OCO3	19	-20	-1	i	48*	0	0	-3

High-throughput results as filed in PubChem BioAssay.
